High-throughput results deposited in PubChem BioAssay by National Center for Advancing Translational Sciences (NCATS).
HCMV antiviral: qHTS Assay for inhibitors of the human cytomegalovirus (HCMV); HFF cells, HCMV-luciferase reporter, 72 h; active compounds read low; activity change, negative = inhibition, % at 57.5 µM; hit rate 4.5% among 410,000; in the data active = activity change below about -60%; inconclusive = no clear call, values can overlap the other calls; inactive = above about -39%; also: % is scaled to controls: 0 for no effect and ±100 for the full control effect
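Two compound doses tested in HFFs infected with HCMV-luciferase, MOI 1 PFU/cell, 72 h at 37C. Lysate luminescence read with OneGlo; data normalized against buffer-only and 10uM Salinomycin inhibitor controls.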
Pf growth 96h: Primary qHTS for delayed death inhibitors of the malarial parasite plastid, 96 hour incubation. P. falciparum luciferase reporter growth, 96 h. Potency, µM (doses to about 28.7 µM), without a hit: at the highest dose activity change, negative = inhibition, hits mostly inhibitors. hit rate 6.9% among 320,000. AID 504834, 2011; also: potency is read from the fitted curve at half-maximal effect; % is scaled to controls: 0 for no effect and ±100 for the full control effect
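P. falciparum expressing integrated firefly luciferase, in erythrocytes at 2% hematocrit, 0.05% parasitemia, incubated with compounds 96 h at 37 C, 5% CO2. Growth inhibition read as loss of luminescence; two-generation exposure targets delayed-death apicoplast inhibitors.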
Pf growth 48h: Primary qHTS for delayed death inhibitors of the malarial parasite plastid, 48 hour incubation; P. falciparum luciferase growth in erythrocytes, 48 h; hit rate 5.9% among 310,000; Potency, µM (doses to about 28.7 µM), for inactives: at the top dose activity change, negative = inhibition, most hits filed as inhibitors; also: potency is read from the fitted curve at half-maximal effect; % is scaled to controls: 0 for no effect and ±100 for the full control effect
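Cell-based growth assay: transgenic P. falciparum expressing firefly luciferase, cultured in red cells within RPMI 1640 containing 0.5% w/v Albumax, 24 mM bicarbonate and gentamycin. A drop in luciferase activity indicates inhibition.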
Shiga inhibitor: A qHTS for Small Molecule Inhibitors of Shiga Toxin. Vero cells, Shiga toxin protein synthesis inhibition reporter. inhibition, % at 38.7 µM. hit rate 9.2% among 290,000; in the data active = inhibition mostly above about 28%, no sharp cut-off; inactive = mostly below about 43%; also: 0% is about no effect
HCV inh: qHTS Assay for Inhibitors of Hepatitis C Virus (HCV); Huh7.5.1 HCVcc-Cre infection, luciferase reporter, 44 h; Potency, µM (titrated, usually from 41.8 µM), inactives show at the top dose activity change, negative = inhibition, actives largely listed as inhibitors; hit rate 3.4% among 340,000; AID 651820, 2012; also: potency is read from the fitted curve at half-maximal effect; % is scaled to controls: 0 for no effect and ±100 for the full control effect
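Infectious HCVcc-Cre (~0.5 moi) was added to cells just after compound, with cells seeded 4 h earlier at 1,000 per well. Luciferase activity after 44 h culture reported infection; substrate was incubated 15 min at room temperature before reading.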
CHX counter: Cycloheximide Counterscreen for Small Molecule Inhibitors of Shiga Toxin. cell reporter, cycloheximide protein synthesis inhibition counterscreen. hit rate 12% among 300,000. max response, %; in the data active = max response mostly above about 13%, no sharp cut-off; inactive = mostly below about 14%; also: read at 38.3 µM for the half of the compounds with a filed dose; 0% is about no effect
* marks the source's active call; other numbers are inactive results; ? = inconclusive; . = not tested or not shown. The list is not random: actives were taken first. Their share in the collection is about 21%. Unless noted, calls follow the shape of the dose curve; as a rule, active = well fitted inhibition curve with a large enough effect; inconclusive = small, poorly fitted or top-dose-only effect, or another doubt; inactive = no such curve, though single readings can be large or run the other way.

SMILES | HCMV antiviral | Pf growth 96h | Pf growth 48h | Shiga inhibitor | HCV inh | CHX counter
O=C(C1=C(O)C(=O)N(CCc2ccccc2)C1c1cccs1)c1ccco1 (stereo not drawn) | 17.1 | -14.5% | 4.4% | 26.4 | 15.0% | 1.9
COc1ccccc1N(C(=O)c1snc(C(N)=O)c1N)C(C(=O)NC1CCCC1)c1ccco1 (stereo not drawn) | ? | 14.3% | -17.1% | -12.8 | 0.1% | -7.6
COc1ccc(OC)c(N2C(N)=NC(N)=NC23CCCC3)c1 | 33.3 | 4.6% | -12.3% | -11.7 | 10.4% | -3.5
c1c2c(cc3sc(N4CCOCC4)nc13)OCCO2 | ? | ? | -4.7% | 48.4 | 6.0% | 14.3*
O=S(=O)(Cc1ncc(C(F)(F)F)cc1Cl)c1ccccc1 | 23.0 | 33.3% | 30.5% | 51.0* | -29.1% | 44.5*
Cc1ccc(C)c(NC(=O)C2(C)CCCN2C(=O)C(C)C)c1 (stereo not drawn) | 4.5 | . | . | . | . | .
COc1ccc(N2CCN(C(=O)CN(c3ccccc3)S(C)(=O)=O)CC2)cc1 | 48.8 | 10.4µM* | -16.3% | -2.9 | 4.6% | 1.9
NC(=S)N/N=C/c1ccc(-c2ccc(SC(F)F)cc2)o1 | -12.4 | ? | ? | 41.1* | ? | 37.7*
COc1ccc(NS(=O)(=O)c2cc(NC(=O)c3cnc(C)cn3)ccc2N2CCCC2)cc1 | -65.5* | ? | ? | 2.1 | ? | -0.8
O=C(c1ccccc1)N(C(=O)c1ccccc1)N1CCCC1 | -28.6 | . | . | . | 8.7% | .
COc1cc(NC(=O)c2cc(C3CC3)on2)c(OC)cc1Cl | 29.2 | -111.1% | . | 5.4 | ? | 4.4
COc1cc2nc(SCC(=O)Nc3ccccc3C)n3nc(CCn4c(C)nc5ccccc54)nc3c2cc1OC | 1.9 | . | . | . | . | .
Cc1ccc(C)c(N2CCN(S(=O)(=O)c3ccc4c(c3)CCN4C(=O)CCC(=O)O)CC2)c1 | 26.4 | ? | . | -3.5 | 9.2% | -7.1
CCNC(=S)N/N=C/c1ccc(-c2ccccc2)o1 | -10.5 | -30.0% | 22.8% | 48.9* | ? | 23.5*
COc1ccc(C(=O)Nc2cccc3c2CCCC3)c(OC)c1 | -32.5 | . | . | . | 31.6µM* | .
Nc1nonc1C(=O)NCCNCc1ccccc1F | 2.3 | . | . | . | . | .
Fc1ccc(C2c3[nH]c4ccccc4c3CCN2Cc2cccn2-c2ncccn2)cc1 (stereo not drawn) | -90.9* | 17.9% | -3.2% | 0.9 | ? | -2.3
Cc1cc(C)nc(Sc2ccc(/C=C(\C#N)C(=O)Nc3ccccc3)o2)n1 | 4.4 | . | -0.7% | 14.1 | -14.4% | 14.8
CCc1c(C)nc2nc(SCc3ccccc3)[nH]n2c1=O | 29.5 | 12.4% | 16.3% | -5.9 | 14.3% | -1.4
Cc1ccc(CN2c3ccccc3-c3nc(SCC(=O)NCCc4ccccc4)ncc3S2(=O)=O)cc1 | 5.6 | . | . | . | . | .
CCCCCC(=O)Cc1cc(O)cc2c1C(=O)Oc1cc(O)c(C(=O)O)c(CCCCC)c1O2 | . | ? | -4.5% | -7.9 | 19.8% | -2.8
Cc1cn(CC(=O)N(C)Cc2ccco2)c(=O)[nH]c1=O | -6.4 | . | . | . | -66.0% | .
CCn1cc(C(=O)NCC(C)C)c(=O)c2cc(F)c(N3CCN(C)CC3)cc21 | 30.1 | -17.6% | -9.3% | -12.4 | -19.7% | -0.9
O=c1cc2[nH]c3ccccc3c(=O)n2nc1-c1ccccc1 | 87.9 | . | 40.6% | 63.6 | -8.1% | 24.9*
CCOC(=O)N1CCN(C(=O)Nc2ccc3nc(C)sc3c2)CC1 | -32.8 | . | 0.0% | 30.7 | ? | 16.5*
SMILES | HCMV antiviral | Pf growth 96h | Pf growth 48h | Shiga inhibitor | HCV inh | CHX counter
CCOc1cc(C2CC(=O)NC3=C2C(=O)C(C(=O)OC)C(C)C3)cc(Br)c1O (stereo not drawn) | 20.2 | 23.3% | 1.47µM* | 30.1 | -17.4% | -1.8
COc1ccccc1NCCC(=O)O | 0.0 | 28.8% | 0.4% | 4.9 | -1.8% | -0.9
Cc1ncnc(N)c1CCCNc1ccccc1 | 25.4 | . | . | . | 23.8% | .
COC(=O)C1=C(Nc2ccccc2NC(=O)CCCC(=O)O)CSC1 | -9.6 | 20.2% | 21.2% | 29.3 | 8.9% | 13.5*
Cc1onc(-c2ccccc2)c1C(=O)NNC(=S)NC(=O)c1ccc2c(c1)OCO2 | 15.5 | 86.6% | 103.3% | 90.5* | 7.3% | 46.5*
CN(C)c1ccc(N=Cc2ccco2)cc1 | . | ? | 0.828µM* | 99.1* | -15.2% | 55.1*
C=CCN(c1ccccc1OC)S(=O)(=O)c1cccc(C(=O)NCc2cccs2)c1 | -63.1* | 11.7µM* | 11.7µM* | . | 4.47µM* | .
O=C(CSc1nccc(=O)[nH]1)c1c[nH]c2ccccc12 | -0.8 | 0.0% | 5.4% | 8.6 | 7.4% | -1.4
Nc1cc(S(=O)(=O)C(F)(F)F)ccc1C(=O)O | -2.7 | 0.5% | 13.1% | -5.2 | 9.0% | -1.0
C[C@H](NC(=O)OCc1ccccc1)C(=O)NNC(=O)[C@H](C)NC(=O)OCc1ccccc1 | -11.8 | 6.1% | -9.9% | -5.6 | 23.2% | -1.6
CCOc1ccc(C(=O)c2cn(CC(=O)Nc3ccc4c(c3)OCCO4)c3ccc(F)cc3c2=O)cc1 | 1.2 | . | . | . | . | .
COc1ccc(C)cc1N(C(=O)COc1ccccc1)c1nc2ccccc2s1 | 68.7 | ? | 10.4µM* | 15.2 | -0.6% | 1.5
COCc1cc(C)nc2sc(C(=O)Nc3nccs3)c(N)c12 | 66.1 | 140.4% | . | 50.4 | -23.3% | 41.9*
c1cncc(-c2nnc(-c3cccs3)o2)c1 | -18.3 | ? | 51.7% | 58.0 | -9.8% | 20.0*
C=CCc1cccc(/C=N/NC(=O)C(C)Nc2ccc(C)cc2)c1O (stereo not drawn) | -89.4* | 11.7µM* | ? | 17.0 | 10µM* | -5.2
C(=Nc1cccc2c(N=Cc3ccco3)cccc12)c1ccco1 | . | -22.7% | 2.2% | 47.1* | 14.9% | 16.6
COc1cc(/C=N/NC(=O)c2ccc(O)cc2)ccc1Oc1ccc([N+](=O)[O-])cn1 | -61.7* | ? | ? | 16.8 | ? | 9.5
Cc1cc(NC(=O)CSc2nnnn2-c2ccccc2)no1 | -31.0 | ? | 16.2% | -3.4 | -2.6% | -2.6
CCOC(N)=O | . | 5.0% | 4.0% | . | . | .
CCN1CCC(N(Cc2cccc(OC)c2)C(=O)Nc2cccc(C)c2C)CC1 | -13.1 | . | . | . | . | .
Cc1ccc(C(=O)O/N=C2\CCCc3ccccc32)cc1 | 54.0 | 47.4% | 333.5% | 61.9* | 2.9% | 17.8*
COc1ccc(S(=O)(=O)N2CCCC2CNC(=O)C(=O)NCc2ccco2)cc1 (stereo not drawn) | -9.1 | ? | ? | . | 7.5% | .
